Results on 38 compounds are retold here after PubChem BioAssay (NCI).

Each structure is given as a SMILES string. This is part of a sample that, as a whole, favours compounds with a hit. Of some 83,000 tested, about 20% had one in any assay.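 The endpoint reported here, percent growth, reads 100 for growth as untreated, 0 for no net growth and -100 for all cells dead.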 Unmarked numbers belong to inactive results. The source made the active and inactive calls. Rule for the calls: active = growth percent below 10; inactive = the rest.

The first test has as its system T-47D breast. Briefly: NCI-60 one-dose screen, 48 h (100 = growth as untreated, 0 = no growth, -100 = all killed). As to conditions: 10 µM unless noted.
Consider `O=c1[nH]c(-c2cn(-c3ccc(Cl)cc3)nn2)nc2ccccc12`, for which the growth is 54.4%. On the same count and under the same terms, the figure for `Cc1ccc(OCCn2c(C)nn(-c3ccc(Cl)cc3)c2=O)cc1` is 104%; for `O=C(COc1ccccc1)N1N=C(c2ccc(Cl)cc2)CC1c1c[nH]c2ccccc12` (stereo not drawn) it is 51.4%; for `COc1cc(OC)cc(-c2n[nH]nc2-c2ccc3c(c2)OCO3)c1` it is 55.4%. Same read-out and setting: under `COC(=O)CC/C(C)=N\Nc1ccc([N+](=O)[O-])cc1` stands 42%; under `O=C(O)C(=Cc1c2ccccc2cc2ccccc12)C(=O)O`, 90.5%; under `Clc1ccc(/C=C/c2nc(N3CCOCC3)c3nc(Cl)c(Cl)cc3n2)cc1`, 73%. Take `COc1cc(OC)c(C(=O)/C=C/c2cccc(C#N)c2)c(OC)c1`: the growth was 4.14% (active). Take `CCCC(C(=O)OCC)C(C)OC(=O)OCC` (stereo not drawn): the growth is 86.6%. Still for that read-out and setting: the figure for `CCN(CC)CCSc1c2ccc(Cl)cc2nc2ccc(OC)cc12` is -39.9% (active). Regarding `Cc1nn(-c2ccc(Cl)cc2)c(=O)n1CCOc1ccccc1Cl`, the growth was 79.5%. On the same count and under the same terms, the figure for `COc1ccc(S(=O)(=O)N2CCN(c3cc4c(cc3F)c(=O)c(C(=O)O)cn4C3CC3)CC2)c(OC)c1` is 75%. For `CCOC(=O)C1=C(C)NC(=O)NC1c1ccc(OCC(=O)N/N=C/c2ccc(Cl)cc2)cc1` (stereo not drawn), the growth was 87.1%. For `CCOC(=O)c1cc(/C(=N\O)c2cc(OC)c(OC)c(OC)c2)n2c(C)cccc12`, the growth was 27.7%. Turning to `C=CCOc1cccc(/C=C/C(=O)c2sc(Nc3cccnc3)nc2C)c1`, the growth was 61.3%. The same measure, in the same setting: the figure for `CN1CCN(c2ccc3cc(-c4nc5ccccc5[nH]4)c(=O)oc3c2)CC1` is 76.9%.

Regarding `O=C(/C=C/CN1CCOCC1)Nc1cc2c(Nc3cccc(Cl)c3F)ncnc2cc1OCCOC(F)F`, the growth was 15.1%.

As to `O=Nc1c(-c2c(O)[nH]c3ccc([N+](=O)[O-])cc23)[nH]c2ccc(O)cc12`, the growth was 16.8%. The same measure, in the same setting: under `COC(=O)c1ccc(C)cc1` stands 91.4%. Consider `COc1ccc(/C=C/c2nc(N3CCOCC3)c3cc(F)c(F)cc3n2)cc1OC`, for which the growth is 6.31% (active). For the compound `Cc1ccc2c(c1)ncn2-c1ncnc2c1CC(C)c1ccccc1N2C` (stereo not drawn), the growth is 24.4%.

As to `COc1ccc(S(=O)(=O)NCCNc2nccc(-c3c(-c4ccccc4)nc4sccn34)n2)cc1`, the growth was 10.9%. For the compound `CCCCC[C@@H]1Cc2cc(O)c(C(=O)O)c3c2[C@H](C[C@@]2(CCCO2)O3)O1`, the growth is 108%.

As to `O=C(Nc1ccc(Br)c(Cl)c1)c1cc(F)ccc1O`, the growth was 3.88% (active). The same measure, in the same setting: under `Cc1ccc2nc(-c3c(N)n[nH]c3CCCO)[nH]c(=O)c2c1` stands 111%.

The subject of another test is BT-549 breast. The description is as above. The note with it: 10 µM unless noted.
On to `CC(=O)Nc1nc(C(=O)N2N=C(C)/C(=C/c3cccs3)C2=O)cs1`, for which the growth was 97%. Same read-out and setting: the figure for `C=C1C(=O)O[C@H]2[C@H]1CC/C(COC(=O)NCCc1ccc(Br)cc1)=C\CC[C@@]1(C)O[C@@H]21` is -9.87% (active). `CCCCCCCCCCCCNC(=S)N/N=C/c1ccc(Cl)c(Cl)c1`: the growth is 120%. Take `CCCCCCCCCCCCCCCCC(Br)C(=O)O` (stereo not drawn): the growth is 122%. On the same count and under the same terms, under `CCN(Cc1ccc(CN(CC)C(=O)C(Cl)(Cl)Cl)cc1)C(=O)C(Cl)(Cl)Cl` stands 78.3%. The same measure, in the same setting: under `CS(=O)(=O)N(c1cc(-c2ccc3ncnc(Nc4cccc(Cl)c4)c3c2)cnc1Cl)S(C)(=O)=O` stands -8.61% (active). For the compound `COc1cc(C(=O)/C=C/c2cc(C(=O)c3cc(OC)c(OC)c(OC)c3)ccc2OC)ccc1N`, the growth is -51.3% (active). As to `CCCCCCCCCCC/C=C\C[C@H](O)C/C=C1/C(=O)C=C[C@@H]1C/C=C\CCCC(=O)OC`, the growth is -14.2% (active). Consider `O=S(=O)(NCCCNc1cc(-c2cn(-c3ccccc3)nc2-c2cccc(O)c2)ccn1)c1ccc(Cl)cc1`, for which the growth is 11.7%.

On to `CC(=O)/C=C/c1cc2cc(Cl)ccc2[nH]c1=O`, for which the growth was 65.5%. Same read-out and setting: the figure for `CC(=O)Nc1nc(C(=O)N2N=C(C)/C(=C/c3ccccc3)C2=O)cs1` is 107%; for `COC(=O)CCCCN=Cc1c(O)c(O)c(C(C)C)c2cc(C)c(-c3c(C)cc4c(C(C)C)c(O)c(O)c(C=NCCCCC(=O)OC)c4c3O)c(O)c12` it is 28.2%; for `COc1cccc(C2CC(=O)Nc3c2c(C)nn3-c2nc3ccccc3[nH]2)c1OC` (stereo not drawn) it is 87.1%.

Take `O=c1[nH]c(-c2cn(-c3ccc(Cl)cc3)nn2)nc2ccccc12`: the growth is 79.6%. `Cc1ccc(OCCn2c(C)nn(-c3ccc(Cl)cc3)c2=O)cc1`: the growth was 99.8%. On the same count and under the same terms, under `O=C(COc1ccccc1)N1N=C(c2ccc(Cl)cc2)CC1c1c[nH]c2ccccc12` (stereo not drawn) stands 71.3%; under `COc1cc(OC)cc(-c2n[nH]nc2-c2ccc3c(c2)OCO3)c1`, 51.2%; under `COC(=O)CC/C(C)=N\Nc1ccc([N+](=O)[O-])cc1`, 89.1%. Same read-out and setting: the figure for `O=C(O)C(=Cc1c2ccccc2cc2ccccc12)C(=O)O` is 105%. Same read-out and setting: under `Clc1ccc(/C=C/c2nc(N3CCOCC3)c3nc(Cl)c(Cl)cc3n2)cc1` stands 93.6%.

For `COc1cc(OC)c(C(=O)/C=C/c2cccc(C#N)c2)c(OC)c1`, the growth was -3.25% (active). Same read-out and setting: under `CCCC(C(=O)OCC)C(C)OC(=O)OCC` (stereo not drawn) stands 115%. For the compound `CCN(CC)CCSc1c2ccc(Cl)cc2nc2ccc(OC)cc12`, the growth is 107%. The same measure, in the same setting: the figure for `Cc1nn(-c2ccc(Cl)cc2)c(=O)n1CCOc1ccccc1Cl` is 94.4%. Still for that read-out and setting: under `COc1ccc(S(=O)(=O)N2CCN(c3cc4c(cc3F)c(=O)c(C(=O)O)cn4C3CC3)CC2)c(OC)c1` stands 95%; under `CCOC(=O)C1=C(C)NC(=O)NC1c1ccc(OCC(=O)N/N=C/c2ccc(Cl)cc2)cc1` (stereo not drawn), 87.5%. Still for that read-out and setting: the figure for `CCOC(=O)c1cc(/C(=N\O)c2cc(OC)c(OC)c(OC)c2)n2c(C)cccc12` is 19.4%; for `C=CCOc1cccc(/C=C/C(=O)c2sc(Nc3cccnc3)nc2C)c1` it is 44%; for `CN1CCN(c2ccc3cc(-c4nc5ccccc5[nH]4)c(=O)oc3c2)CC1` it is 87.7%. Take `O=C(/C=C/CN1CCOCC1)Nc1cc2c(Nc3cccc(Cl)c3F)ncnc2cc1OCCOC(F)F`: the growth is 86%. For the compound `O=Nc1c(-c2c(O)[nH]c3ccc([N+](=O)[O-])cc23)[nH]c2ccc(O)cc12`, the growth is 4.59% (active). Consider `COC(=O)c1ccc(C)cc1`, for which the growth is 120%.

Turning to `COc1ccc(/C=C/c2nc(N3CCOCC3)c3cc(F)c(F)cc3n2)cc1OC`, the growth was 33.4%. The same measure, in the same setting: the figure for `Cc1ccc2c(c1)ncn2-c1ncnc2c1CC(C)c1ccccc1N2C` (stereo not drawn) is -6.44% (active). The same measure, in the same setting: under `COc1ccc(S(=O)(=O)NCCNc2nccc(-c3c(-c4ccccc4)nc4sccn34)n2)cc1` stands 34.7%. For the compound `CCCCC[C@@H]1Cc2cc(O)c(C(=O)O)c3c2[C@H](C[C@@]2(CCCO2)O3)O1`, the growth is 115%. As for `O=C(Nc1ccc(Br)c(Cl)c1)c1cc(F)ccc1O`, the growth was -39% (active).

`Cc1ccc2nc(-c3c(N)n[nH]c3CCCO)[nH]c(=O)c2c1`: the growth was 104%.
